“And” between values parts separate entries of the source, which are not always exact repeats. Identical values can stand only once. Among all 5,500 compounds or so, about 2,000 (36%) were called active. Not shown: some 18% with an inconclusive outcome. Cut-off read from the data, not from the text of the source: active = normalized growth mostly below about 0.91 (no sharp cut-off); inconclusive = no clear call, values can overlap the other calls; inactive = mostly above about 0.92. Some of the results follow.
Experiment: chemical genetic growth profiling, strain panel (AID 1159580);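 note: tested at 20 µM; growth read once vehicle control cultures reached saturation at 30 °C; 1 = growth at the plate median or of vehicle wells; lower values mean less growth of the strain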
Conditions: S. cerevisiae deletion strains, growth OD

Measured: normalized growth

CC(N)CCCC(C)(C)O (centres undefined)
inactive: locus YAL013W, strain DEP1, hits give low values 0.998 | locus YAL021C, strain ccr4, hits give low values 0.973 | locus YAL026C, strain drs2, hits give low values 0.993 | locus YAL030W, strain snc1, hits give low values 0.989 | locus YBL061C, strain skt5, hits give low values 0.98 | locus YBR009C, strain hhf1, hits give low values 1.01 | locus YBR021W, strain FUR4, hits give low values 1.02 | locus YBR023C, strain chs3, hits give low values 0.98 | locus YBR171W, strain sec66, hits give low values 0.964 | locus YBR229C, strain ROT2, hits give low values 1.01 | locus YBR231C, strain swc5, hits give low values 0.976 | locus YBR279W, strain paf1, hits give low values 0.984 | locus YCL011C, strain gbp2, hits give low values 0.969 | locus YCL016C, strain dcc1, hits give low values 0.989 | locus YCL029C, strain bik1, hits give low values 1 | locus YCL061C, strain MRC1, hits give low values 0.971 | locus YCL069W, strain vba3, hits give low values 0.979 | locus YCR088W, strain abp1, hits give low values 0.973 | locus YDL005C, strain med2, hits give low values 0.983 | locus YDL035C, strain GPR1, hits give low values 1.02 | locus YDL040C, strain nat1, hits give low values 0.984 | locus YDL074C, strain BRE1, hits give low values 0.979 | locus YDL101C, strain DUN1, hits give low values 0.994 | locus YDL134C, strain PPH21, hits give low values 1.02 | locus YDL185W, strain tfp1, hits give low values 1.01 | locus YDL192W, strain arf1, hits give low values 1.01 | locus YDR001C, strain nth1, hits give low values 0.973 | locus YDR069C, strain doa4, hits give low values 0.981 | locus YDR101C, strain arx1, hits give low values 0.976 | locus YDR137W, strain rgp1, hits give low values 1.01 | locus YDR159W, strain sac3, hits give low values 0.975 | locus YDR162C, strain NBP2, hits give low values 1.01 | locus YDR195W, strain ref2 0.904 | locus YDR297W, strain sur2, hits give low values 0.975 | locus YDR318W, strain mcm21, hits give low values 1.01 | locus YDR334W, strain swr1, hits give low values 0.93 | locus YDR335W, strain msn5, hits give low values 0.985 | locus YDR388W, hits give low values 1.01 | locus YDR392W, strain spt3, hits give low values 0.905 | locus YDR502C, strain sam2, hits give low values 0.996 | locus YEL003W, strain gim4, hits give low values 0.97 | locus YEL037C, strain rad23, hits give low values 0.977 | locus YEL061C, strain CIN8 (second series), hits give low values 0.977 | locus YEL061C, strain CIN8, hits give low values 0.994 | locus YER015W, strain faa2, hits give low values 0.982 | locus YER016W, strain bim1, hits give low values 0.98 | locus YER110C, hits give low values 1.02 | locus YER111C, strain swi4, hits give low values 0.987 | locus YER155C, strain BEM2 (second series), hits give low values 0.972 | locus YER155C, strain BEM2, hits give low values 1 | locus YER167W, strain BCK2, hits give low values 1.01 | locus YFR010W, strain ubp6, hits give low values 0.978 | locus YGL078C, strain dbp3, hits give low values 1.01 | locus YGL086W, strain mad1, hits give low values 0.998 | locus YGL167C, strain pmr1, hits give low values 0.979 | locus YGL173C, strain kem1, hits give low values 0.983 | locus YGL227W, strain vid30, hits give low values 0.981 | locus YGL240W, strain doc1, hits give low values 0.979 | locus YGL248W, strain PDE1, hits give low values 1 | locus YGL253W, strain hxk2, hits give low values 0.977 | locus YGR135W, strain pre9, hits give low values 1.04 | locus YGR229C, strain SMI1, hits give low values 0.99 | locus YGR252W, strain gcn5, hits give low values 1.01 | locus YHR013C, strain ard1, hits give low values 0.959 | locus YHR027C, strain rpn1, hits give low values 0.969 | locus YHR030C, strain SLT2, hits give low values 1.01 and 1.08 | locus YHR079C, strain IRE1 (second series), hits give low values 1.01 | locus YHR079C, strain IRE1, hits give low values 1.08 | locus YHR094C, strain hxt1, hits give low values 1 | locus YHR129C, strain ARP1, hits give low values 1.01 | locus YHR142W, strain chs7, hits give low values 0.954 | locus YHR200W, strain rpn10, hits give low values 1.01 | locus YIL066C, strain RNR3, hits give low values 0.998 | locus YIL073C, strain SPO22, hits give low values 1.05 | locus YIL125W, strain kgd1, hits give low values 1 | locus YIR030C, strain dcg1, hits give low values 1.01 | locus YJL092W, strain hpr5, hits give low values 0.966 | locus YJL095W, strain BCK1 (second series), hits give low values 0.977 | locus YJL095W, strain BCK1, hits give low values 0.972 and 1.1 | locus YJL115W, strain asf1, hits give low values 0.939 | locus YJL129C, strain trk1, hits give low values 0.975 | locus YJL134W, strain LCB3, hits give low values 1.01 | locus YJL154C, strain vps35, hits give low values 0.978 | locus YJL164C, strain tpk1, hits give low values 1.01 | locus YJL166W, strain qcr8, hits give low values 0.987 | locus YJL168C, strain set2, hits give low values 0.997 | locus YJL187C, strain SWE1 (second series), hits give low values 0.974 | locus YJL187C, strain SWE1, hits give low values 0.994 | locus YJR043C, strain POL32, hits give low values 0.989

Reference: PubChem BioAssay AID1159580 (chemical genetic matrix, 2015)
